A selection: hits, their analogues and other compounds. The true share with any hit is near 2.6%.
Nrf2 ARE act – activates Nrf2 signaling. AREc32 ARE-luciferase reporter (MCF7-derived line), luminescence, 24 h. Potency, µM (titrated, usually from 46.1 µM), for inactives: at the highest dose activation, usual class: activators. 0.31% of 410,000 active. AID 624171; also: potency is read from the fitted curve at half-maximal effect; % of control where 0% means no effect; nearly all actives have a fitted effect of over 65% in size
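Luminescent ARE reporter assay in AREc32_Fluc cells: overnight plating at 37 deg C, 24 hr compound incubation, Steady-Glo added, 30 min RT before reading.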
Nrf2 inh – Nrf2 pathway inhibition; Potency, µM (titrated, usually from 46 µM), for inactives: top-dose activity change, negative = inhibition, actives largely listed as inhibitors; A549 ARE-Fluc reporter, luciferase luminescence, 18-24 h; 2.1% of 360,000 active; AID 504444; also: potency is read from the fitted curve at half-maximal effect; % is scaled to controls: 0 for no effect and ±100 for the full control effect; nearly all actives have a fitted effect of over 60% in size
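Concentration-response testing used A549 ARE_Fluc cells at 5000 cells/well. Following an 18-24 h compound incubation, viability was read by fluorescence (Ex 405/Em 525) and luciferase output by luminescence.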
TCR activator – activates T cell receptor signaling. primary human leukocytes, anti-CD3, IL-2 HTRF, 48 h. AID 504894. 330,000 tested, under 10 active. Potency, µM (series often up to 9.22 µM), inactives show at the top dose activation of IL-2 secretion, actives largely listed as activators; also: % of control where 0% means no effect
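Primary human leukocytes incubated 48 hr with anti-CD3 beads plus compound, without co-stimulation. Secreted IL-2 measured by HTRF (europium cryptate/d2 anti-IL-2 pair, 320 nm excitation, 665 nm emission).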
A-T KAP1 phos – potential ataxia-telangiectasia treatment. F2112 A-T fibroblasts, KAP-1 phosphorylation AlphaLISA; neocarzinostatin DNA damage 30 min before lysis. Potency, µM (series often up to 57.5 µM), inactives show top-dose activation, usual class: activators. 0.19% of 320,000 active; also: potency is read from the fitted curve at half-maximal effect; % of control where 0% means no effect; nearly all actives have a fitted effect of over 45% in size
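ATM-like activity read as KAP-1 phosphorylation via AlphaLISA donor/acceptor antibody pairs after lysis and 6 hr at 25C. Cells were ATM-null patient fibroblasts (F2112, hTERT), dosed 60 min, then exposed to the DSB inducer NCS for 30 min.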
A549 tox – kills or reduces viability of A549 cells in Nrf2 counter-screen; Potency, µM (highest dose often 46 µM), inactives show at the highest dose activity change, negative = cytotoxicity, actives largely listed as inhibitors; AID 504648; A549 ARE-Fluc cells, CellTiter-Fluor viability, 18-24 h; 0.16% of 390,000 active; also: potency is read from the fitted curve at half-maximal effect; % is scaled to controls: 0 for no effect and ±100 for the full control effect
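Cytotoxicity counterscreen: CellTiter-Fluor fluorescence was measured in A549 ARE_Fluc cells after 18-24 h of compound exposure in a concentration series. The subsequent BugLite luminescent read reports ARE-luciferase activity.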
CCT chaperon mod – changes cytosolic chaperonin activity; purified chaperonin ATPase assay, HTRF ADP detection, 30 min; activity change, % (test concentration not listed), hits read low; 0.3% of 360,000 active; AID 651819; in the data active = activity change below about -30%; also: % is scaled to controls: 0 for no effect and ±100 for the full control effect
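TRiC (40 or 20 nM final, by batch activity) in 30 mM Tris pH 7.4, 100 mM KCl, 5 mM MgCl2, 1 mM DTT was treated with compound at 76 uM single dose, then 10 uM ATP, 30 min at 37 °C. ADP was read by HTRF Transcreener.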
Numbers without * were called inactive; ? = inconclusive; · = not tested or not shown; [ ] = dose if it differs, or a comment. Unless noted, calls follow the shape of the dose curve; as a rule, active = well fitted curve in the direction sought with a large enough effect; inconclusive = small, poorly fitted or top-dose-only effect, or another doubt; inactive = no such curve, though single readings can be large; an effect the other way counts as inactive or inconclusive.

SMILES	Nrf2 ARE act	Nrf2 inh	TCR activator	A-T KAP1 phos	A549 tox	CCT chaperon mod
CCc1cccc(NC(=O)C2CCCN(S(=O)(=O)c3c(C)[nH]c(=O)[nH]c3=O)C2)c1 (stereo not given)	-1%	·	5%	·	13%	-41*
O=c1cc(/C=C/c2cccs2)[nH]c2ccccc12	0%	13µM*	6%	1%	-14%	1
COc1cccc(Cn2nnc(C(=O)Nc3cc(C)ccc3C)c2N)c1	4%	16µM*	·	·	-4%	·
CSc1nnc(N2C(=O)C(O)=C(C(=O)c3ccco3)C2c2ccccc2F)s1 (stereo not given)	14µM*	15%	10%	-13%	-7%	2
COc1ccc2nc(N3CCCC3)c(C#N)cc2c1	1%	21%	-3%	·	?	1
O=C(/C=C/c1ccco1)NCCc1ccc(F)cc1	14µM*	?	-1%	5%	-12%	-1
COc1ccc(N=C2NC(=O)/C(=C\C=C\c3ccco3)S2)cc1	13µM*	4%	4%	-4%	-17%	-3
CCOCCCNc1ncnc2c1[nH]c1ccccc12	11%	23µM*	-2%	1%	-21%	2
CC(NC(=O)CN1CCCC1)C12CC3CC(CC(C3)C1)C2 (stereo not given)	0%	10%	4%	-3%	-2%	-2
Cc1ccc(NC(=O)c2ccccc2NS(=O)(=O)c2ccc(F)cc2)cc1S(=O)(=O)N1CCCCC1	2%	23µM*	-2%[46.1 µM]	-2%	?	2
CCN(CC)CCNC(=O)c1cc(-c2cccnc2)nc2ccc(S(=O)(=O)N3CCC(C)CC3)cc12	-1%	?	6%	-1%	23µM*	-3
COC(=O)c1ccccc1NC(=O)c1noc2c1CC(C(C)(C)C)CC2 (stereo not given)	0%	·	·	9%	-2%	-81*
O=C(O)C1C2CCC(O2)C1C(=O)Nc1ccc(Br)cc1F (stereo not given)	0%	0%	·	·	1%	-3
O=C(Nc1nc2n(n1)C(c1ccccc1)C=C(c1ccccc1)N2)c1ccc(Cl)c([N+](=O)[O-])c1 (stereo not given)	18%	?	·	·	-1%	·
COc1cccc(N2CCN(C(=O)CCc3nnc4ccc(N5CCOCC5)nn34)CC2)c1	1%	25%	-121%	-1%	11%	1
Cc1cccc(CCNC(=O)c2cc3c(s2)-c2c(C)cccc2OC3)c1	2%	?	·	·	7%	·
CCCn1c(SCc2ccc(C(=O)OC)o2)nc2ccccc2c1=O	-1%	-7%	-7%	12%	-1%	-11
Cc1nc(-c2cccc(-c3noc(C)n3)c2)no1	-1%	5%	0%	5%	-10%	-44*
O=[S+]([O-])(c1ccc2c(c1)OCCO2)N1CCN([S+](=O)([O-])c2ccccc2Br)CC1	·	4%	·	·	1%	·
Cc1cccc(N(CC(=O)NCCSCc2ccccc2)S(=O)(=O)c2ccccc2)c1C	0%	?	·	·	-8%	·
c1ccc(Nc2nc(NCC3CCCO3)c3ccccc3n2)cc1 (stereo not given)	0%	18µM*	-1%	5%	-25%	0
Cc1cccc(NC(=O)/C(C#N)=C/c2ccc(F)cc2)n1	0%	?	-2%	0.71µM*	-8%	-1
N#Cc1c(N)nc(SCC(=O)C23CC4CC(CC(C4)C2)C3)c(C#N)c1-c1ccc(Cl)cc1	0%	·	1%	·	-1%	-40*
Cc1ccc(N(CC(=O)NCCc2ccc(Cl)cc2)S(=O)(=O)N(C)C)cc1	3%	-3%	·	·	2%	·
COc1ccc2c(c1OC)C(=O)N1C2SC[C@H]1C(=O)NC1CCCCC1 (stereo not given in full)	-1%	-8%	8%	4%	6%	-2
SMILES	Nrf2 ARE act	Nrf2 inh	TCR activator	A-T KAP1 phos	A549 tox	CCT chaperon mod
Cc1ccc(Nc2nc(-c3ccc(S(=O)(=O)N4CCCC4)cc3)cs2)cc1C	3%	·	4%	13%	?	-1
CCN(CC(=O)Nc1ccc2c(c1)OCCO2)C(=O)c1ccccc1Br	2%	?	·	1%	-4%	2
COC(=O)c1cccc(NC(=O)c2ccc(S(=O)(=O)N(C)c3ccccc3OC)cc2)c1	0%	·	·	·	·	0
CN1CCN(c2nc3c(c(=O)n(C)c(=O)n3C)n2Cc2cccc3ccccc23)CC1	0%	1%	0%	6%	-3%	-4
CC(=O)N1CCSc2ccc(S(=O)(=O)Nc3ccccc3C)cc21	0%	13µM*	-21%	-12%	-22%	0
Cc1ccc(NC(=O)N2CCCC(C(=O)O)C2)cc1 (stereo not given)	0%	-6%	2%	-1%	2%	-43*
C[n+]1ccc(/C=C/c2ccccc2O)c2ccccc21	3%	-27%	2%	-2%	-17%	-2
COc1cccc2cc(C(=O)NCc3ccc(C)cc3)c(=O)oc12	0%	-9%	-10%	23%	1%	-10
COc1ccc([C@H]2CC(=O)C=C(c3ccc(Cl)c(C(F)(F)F)c3)C2)cc1OC	0%	16µM*	-2%	-4%	?	-2
Nc1ccn(Cc2cccc(F)c2)n1	-1%	-16%	8%	2%[11.5 µM]	0%	-1
O=C(CSc1nnc(-c2cccc(Br)c2)o1)NCC1CCCO1 (stereo not given)	-1%	·	·	·	·	-8
CCOc1ccc(-n2ccnc(SCC(=O)Nc3ccc(CC)cc3)c2=O)cc1	0%	0%	·	-5%	-6%	-3
Cc1ccc(/C=N/N2CCN(C3c4ccccc4-c4ccccc43)CC2)s1	0%	-13%	2%[46.1 µM]	1%	10%	-56*
CN(Cc1ccc(F)cc1)C(=O)c1cccc(S(=O)(=O)NCc2ccccc2)c1	4%	?	-3%	2%	-1%	-1
COC(=O)c1ccccc1NC(=O)Cn1c(=O)cc(C)c2c(C)nn(C)c21	0%	9%	·	·	-1%	·
CC1CCCC(C)N1CCCNC(=O)Cn1ncc2c3ccccc3n(C)c2c1=O (stereo not given)	0%	1%	-5%	7.1µM*	-2%	-1

Compound activity as filed in PubChem BioAssay.
